Here are results for 50 sequences from the supplement of paper PMC3545927.

The assay has as its target furin, P09958. The assay can be described thus: furin cleavage Z-score vs untreated control; higher = more cleavage, active = 3.5 or more, inactive = 1 or less, 8 variable residues between constant flanks. In a few lines:
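Read counts from sequencing released DNA gave abundance for each bead-bound 8-mer peptide–cDNA fusion cut by purified furin over 7.5, 15 or 30 min. The cleavage Z-score compares log counts with furin-free reactions after lowess adjustment and median absolute deviation scaling.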

The other results are listed elsewhere or left out. No count for the full screen is at hand.
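Further: purified furin at 1:10 enzyme:substrate in 50 mM HEPES pH 7.5.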

Chain of furin, P09958 (P09958 whole entry, the tested form may be a part): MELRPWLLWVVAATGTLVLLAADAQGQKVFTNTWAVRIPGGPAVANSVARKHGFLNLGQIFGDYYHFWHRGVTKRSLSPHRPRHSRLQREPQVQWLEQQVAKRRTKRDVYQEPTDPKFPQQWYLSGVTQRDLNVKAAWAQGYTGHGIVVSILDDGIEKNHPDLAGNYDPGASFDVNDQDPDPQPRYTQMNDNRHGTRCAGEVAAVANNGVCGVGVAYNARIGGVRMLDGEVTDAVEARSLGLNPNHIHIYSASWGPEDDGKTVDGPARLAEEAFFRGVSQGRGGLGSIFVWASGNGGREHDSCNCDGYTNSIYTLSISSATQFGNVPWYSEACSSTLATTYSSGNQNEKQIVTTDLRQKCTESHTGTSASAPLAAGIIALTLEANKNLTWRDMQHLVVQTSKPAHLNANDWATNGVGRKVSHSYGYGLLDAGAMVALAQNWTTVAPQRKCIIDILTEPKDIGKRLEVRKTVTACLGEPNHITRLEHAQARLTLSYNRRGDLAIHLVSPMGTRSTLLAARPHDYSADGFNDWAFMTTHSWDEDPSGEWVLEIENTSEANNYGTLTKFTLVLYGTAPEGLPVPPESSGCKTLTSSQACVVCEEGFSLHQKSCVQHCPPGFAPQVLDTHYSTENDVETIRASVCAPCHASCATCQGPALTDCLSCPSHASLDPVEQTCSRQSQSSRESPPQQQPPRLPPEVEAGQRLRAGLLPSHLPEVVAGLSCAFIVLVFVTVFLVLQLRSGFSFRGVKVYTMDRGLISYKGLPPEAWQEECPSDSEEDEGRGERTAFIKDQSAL

B1: HC2570 (peptide)
chain: CASTPCSAHVAGNASASA
Turning to B1, the “furin cleavage Z-score” value is, setting by setting: (7.5 min) 0.366 (inactive); (15 min) 0.384 (inactive); (30 min) 0.66 (inactive).

B2: HC1147 (peptide)
chain: CASGSWLRDIAGNASASA
B2: the “furin cleavage Z-score” value is -1.83 (inactive) (7.5 min), -1.36 (inactive) (15 min) and 0.113 (inactive) (30 min).

B3: HC757 (peptide)
chain: CAVDFIPVENAGNASASA
For B3, the “furin cleavage Z-score” value by setting is: (7.5 min) -0.627 (inactive); (15 min) -0.626 (inactive); (30 min) -2 (inactive).

B4: FS-286 (peptide)
chain: CAQQSRSKRGAGNASASA
For B4, the “furin cleavage Z-score” value is 7.44 (active) (7.5 min), 8.25 (active) (15 min) and 7.09 (active) (30 min).

B5: FS-790 (peptide)
chain: CAHCSRSKRPAGNASASA
Take B5: the “furin cleavage Z-score” value by setting is: (7.5 min) 0.521 (inactive); (15 min) 0.407 (inactive); (30 min) -1.15 (inactive).

B6: FS-1177 (peptide)
chain: CAVLQRSKRGAGNASASA
Take B6: the “furin cleavage Z-score” value reads like this: (7.5 min) 10.8 (active); (15 min) 9.33 (active); (30 min) 7.91 (active).

B7: FS-474 (peptide)
chain: CAPNSPSKRGAGNASASA
Take B7: the “furin cleavage Z-score” value (7.5 min) was 0.58 (inactive), the “furin cleavage Z-score” value (15 min) was -0.142 (inactive) and the “furin cleavage Z-score” value (30 min) is 0.811 (inactive).

B8: FS-313 (peptide)
chain: CAVTVRWKRGAGNASASA
For B8, the “furin cleavage Z-score” value runs as follows: (7.5 min) 10.9 (active); (15 min) 12.2 (active); (30 min) 8.51 (active).

B9: FS-1377 (peptide)
chain: CAMWERYCRGAGNASASA
Regarding B9, the “furin cleavage Z-score” value runs as follows: (7.5 min) 1.18; (15 min) 1.38; (30 min) 0.416 (inactive).

B10: HC475 (peptide)
chain: CAIRMYVGGVAGNASASA
Regarding B10, the “furin cleavage Z-score” value reads like this: (7.5 min) -0.513 (inactive); (15 min) -1.17 (inactive); (30 min) -0.0738 (inactive).

B11: HC404 (peptide)
chain: CAWHYPPKPCAGNASASA
As to B11, the “furin cleavage Z-score” value was 2.21 (7.5 min), 0.243 (inactive) (15 min) and -0.391 (inactive) (30 min).

B12: HC917 (peptide)
chain: CADSSVLCECAGNASASA
Consider B12, for which the “furin cleavage Z-score” value runs as follows: (7.5 min) -0.488 (inactive); (15 min) 0.33 (inactive); (30 min) -0.601 (inactive).

B13: HC141 (peptide)
chain: CAEVVTATWVAGNASASA
For the sequence B13, the “furin cleavage Z-score” value reads like this: (7.5 min) 0.437 (inactive); (15 min) 0.0461 (inactive); (30 min) -0.276 (inactive).

B14: HC1310 (peptide)
chain: CAETWKKPDYAGNASASA
On to B14, for which the “furin cleavage Z-score” value is, setting by setting: (7.5 min) -0.221 (inactive); (15 min) -1.55 (inactive); (30 min) -1.15 (inactive).

B15: HC2074 (peptide)
chain: CAVVCCSMKYAGNASASA
With B15, the “furin cleavage Z-score” value is 0.109 (inactive) (7.5 min), 0.25 (inactive) (15 min) and 0.72 (inactive) (30 min).

B16: HC2023 (peptide)
chain: CAVVACSMSYAGNASASA
B16: the “furin cleavage Z-score” value reads like this: (7.5 min) 1.53; (15 min) 0.103 (inactive); (30 min) 1.35.

B17: FS-1081 (peptide)
chain: CASKGRIRRRAGNASASA
Regarding B17, the “furin cleavage Z-score” value was 8.99 (active) (7.5 min), 8.1 (active) (15 min) and 8.52 (active) (30 min).

B18: FS-1490 (peptide)
chain: CASRSRRRRRAGNASASA
As for B18, the “furin cleavage Z-score” value reads like this: (7.5 min) 8.08 (active); (15 min) 8.87 (active); (30 min) 7.6 (active).

B19: FS-302 (peptide)
chain: CASRGRRRRRAGNASASA
On to B19, for which the “furin cleavage Z-score” value was 4.34 (active) (7.5 min), 2.4 (15 min) and 4.26 (active) (30 min).

B20: HC889 (peptide)
chain: CACVTQTVDFAGNASASA
B20: the “furin cleavage Z-score” value was 0.399 (inactive) (7.5 min), -1.73 (inactive) (15 min) and 0.371 (inactive) (30 min).

B21: HC591 (peptide)
chain: CAIPPLNVRGAGNASASA
Take B21: the “furin cleavage Z-score” value (7.5 min) is -2.18 (inactive), the “furin cleavage Z-score” value (15 min) is -0.0771 (inactive) and the “furin cleavage Z-score” value (30 min) was -0.417 (inactive).

B22: FS-2097 (peptide)
chain: CARTRRLLWAAGNASASA
For the sequence B22, the “furin cleavage Z-score” value (7.5 min) is -0.0202 (inactive), the “furin cleavage Z-score” value (15 min) is 0.591 (inactive) and the “furin cleavage Z-score” value (30 min) was -0.328 (inactive).

B23: HC462 (peptide)
chain: CAITPRCLVDAGNASASA
As for B23, the “furin cleavage Z-score” value was -0.371 (inactive) (7.5 min), -0.729 (inactive) (15 min) and -2.3 (inactive) (30 min).

B24: FS-2615 (peptide)
chain: CARTRRHLHDAGNASASA
Turning to B24, the “furin cleavage Z-score” value is, setting by setting: (7.5 min) 7.74 (active); (15 min) 9.2 (active); (30 min) 8.75 (active).

B25: FS-2834 (peptide)
chain: CARTRRLLDKAGNASASA
In the case of B25, the “furin cleavage Z-score” value is -0.433 (inactive) (7.5 min), -1.53 (inactive) (15 min) and -0.417 (inactive) (30 min).

B26: FS-3110 (peptide)
chain: CARTPRGLDDAGNASASA
For the sequence B26, the “furin cleavage Z-score” value reads like this: (7.5 min) 5.13 (active); (15 min) 6.18 (active); (30 min) 6 (active).

B27: FS-3173 (peptide)
chain: CARTRRALSDAGNASASA
As to B27, the “furin cleavage Z-score” value by setting is: (7.5 min) 7.04 (active); (15 min) 8.87 (active); (30 min) 6.82 (active).

B28: FS-2832 (peptide)
chain: CARTPRPGEQAGNASASA
In the case of B28, the “furin cleavage Z-score” value was -0.162 (inactive) (7.5 min), -0.138 (inactive) (15 min) and -0.877 (inactive) (30 min).

B29: HC1329 (peptide)
chain: CAESTLSTALAGNASASA
Take B29: the “furin cleavage Z-score” value is -0.324 (inactive) (7.5 min), 0.0602 (inactive) (15 min) and 1.27 (30 min).

B30: HC2411 (peptide)
chain: CAEVPCHRPDAGNASASA
On to B30, for which the “furin cleavage Z-score” value by setting is: (7.5 min) -1.49 (inactive); (15 min) -0.692 (inactive); (30 min) 0.135 (inactive).

B31: FS-598 (peptide)
chain: CAILSRKKRSAGNASASA
Take B31: the “furin cleavage Z-score” value runs as follows: (7.5 min) 13.1 (active); (15 min) 11 (active); (30 min) 8.58 (active).

B32: HC641 (peptide)
chain: CAHNGLRDLAAGNASASA
B32: the “furin cleavage Z-score” value is -0.235 (inactive) (7.5 min), 0.0336 (inactive) (15 min) and 0.434 (inactive) (30 min).

B33: FS-1310 (peptide)
chain: CAASSSKKRSAGNASASA
In the case of B33, the “furin cleavage Z-score” value was 1.7 (7.5 min), 1.89 (15 min) and 0.28 (inactive) (30 min).

B34: FS-794 (peptide)
chain: CAHNGRKKRSAGNASASA
Regarding B34, the “furin cleavage Z-score” value (7.5 min) was 12.6 (active), the “furin cleavage Z-score” value (15 min) was 13.4 (active) and the “furin cleavage Z-score” value (30 min) is 9.77 (active).

B35: FS-1587 (peptide)
chain: CADTGYPKRSAGNASASA
B35: the “furin cleavage Z-score” value is 0.338 (inactive) (7.5 min), -0.532 (inactive) (15 min) and 2.06 (30 min).

B36: HC2367 (peptide)
chain: CAEVPCHFPSAGNASASA
Regarding B36, the “furin cleavage Z-score” value (7.5 min) is 0.277 (inactive), the “furin cleavage Z-score” value (15 min) is -0.0294 (inactive) and the “furin cleavage Z-score” value (30 min) was 0.605 (inactive).

B37: FS-761 (peptide)
chain: CAEAWRSRRDAGNASASA
On to B37, for which the “furin cleavage Z-score” value (7.5 min) is 5 (active), the “furin cleavage Z-score” value (15 min) is 6.16 (active) and the “furin cleavage Z-score” value (30 min) was 5.62 (active).

B38: HC2251 (peptide)
chain: CAEVVTSTWDAGNASASA
Regarding B38, the “furin cleavage Z-score” value is -0.232 (inactive) (7.5 min), -0.217 (inactive) (15 min) and -0.0353 (inactive) (30 min).

B39: FS-1251 (peptide)
chain: CAQPSSSRRDAGNASASA
Regarding B39, the “furin cleavage Z-score” value is, setting by setting: (7.5 min) -0.0806 (inactive); (15 min) -1.03 (inactive); (30 min) -1.19 (inactive).

B40: FS-202 (peptide)
chain: CATPKRSRRDAGNASASA
As to B40, the “furin cleavage Z-score” value is 10.5 (active) (7.5 min), 10.4 (active) (15 min) and 6.86 (active) (30 min).

B41: HC282 (peptide)
chain: CATPTVATRDAGNASASA
Consider B41, for which the “furin cleavage Z-score” value runs as follows: (7.5 min) -1.53 (inactive); (15 min) 0.0271 (inactive); (30 min) -0.971 (inactive).

B42: FS-573 (peptide)
chain: CAVLTRSRRDAGNASASA
With B42, the “furin cleavage Z-score” value (7.5 min) was 15.8 (active), the “furin cleavage Z-score” value (15 min) is 16 (active) and the “furin cleavage Z-score” value (30 min) was 10.2 (active).

B43: HC2213 (peptide)
chain: CAEVVTSRWVAGNASASA
With B43, the “furin cleavage Z-score” value (7.5 min) is 0.434 (inactive), the “furin cleavage Z-score” value (15 min) was -0.178 (inactive) and the “furin cleavage Z-score” value (30 min) came to 1.55.

B44: FS-607 (peptide)
chain: CALHSRNKRLAGNASASA
With B44, the “furin cleavage Z-score” value is 7.17 (active) (7.5 min), 9.47 (active) (15 min) and 6.69 (active) (30 min).

B45: FS-44 (peptide)
chain: CAKPARRKRLAGNASASA
Turning to B45, the “furin cleavage Z-score” value is 8.86 (active) (7.5 min), 9.53 (active) (15 min) and 10.1 (active) (30 min).

B46: FS-1202 (peptide)
chain: CAGPQRQKKLAGNASASA
For B46, the “furin cleavage Z-score” value runs as follows: (7.5 min) -0.669 (inactive); (15 min) -1.47 (inactive); (30 min) -0.377 (inactive).

B47: FS-210 (peptide)
chain: CAWHSRRKRLAGNASASA
Take B47: the “furin cleavage Z-score” value was 9.83 (active) (7.5 min), 11.7 (active) (15 min) and 10.6 (active) (30 min).

B48: FS-939 (peptide)
chain: CALHSRPQRLAGNASASA
For B48, the “furin cleavage Z-score” value (7.5 min) was 0.578 (inactive), the “furin cleavage Z-score” value (15 min) is 1.4 and the “furin cleavage Z-score” value (30 min) worked out at 1.43.

B49: FS-1526 (peptide)
chain: CAGPIRRKRLAGNASASA
For B49, the “furin cleavage Z-score” value was 11.1 (active) (7.5 min), 11.4 (active) (15 min) and 9.25 (active) (30 min).

B50: FS-259 (peptide)
chain: CAKPARVSKDAGNASASA
Consider B50, for which the “furin cleavage Z-score” value is, setting by setting: (7.5 min) -0.289 (inactive); (15 min) -0.617 (inactive); (30 min) -0.0479 (inactive).
